Experiment [1] is described as follows: reduced viability of SK-BR-3 breast cancer cells – cell-based, 24 h, human, pilot screen (AID 572;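 active = viability at or below 10% of carrier control in both of two separate runs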;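 note: compound exposure lasted between 18 and 24 h rather than exactly 24 h; 100% = carrier-treated control wells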). The note with it: SK-BR-3 viability, CellTiter-Glo luminescence, at 10 µM, stronger effect = lower value. A general note: Cellular ATP, detected with luciferase, serves as a proxy for viable cell number.
Experiment [2] in a line: HUVEC growth inhibition – cell-based, human, primary screen (AID 575;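 active = viability at or below 30% in both replicate assays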;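 note: 100% = median of untreated cell wells with 0.1% DMSO on each plate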). To be noted: HUVEC proliferation, CellTiter-Glo luminescence, 72 h; at 10 µM; stronger effect = lower value.
Experiment [3] is described as follows: H69AR cell proliferation blockers – human, duplicate replicates, primary screen (AID 580;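 active = viability at or under a set limit in both replicates, limit being median viability minus 3 SD, cut at about 48% in these data, passing the limit was not always enough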;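 note: 100% = mean luminescence of untreated wells and 0% = no signal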). To be noted: H69AR lung tumor cells viability, ATP luminescence, 72 h; at 10 µM; stronger effect = lower value.
Experiment [4] is described as follows: MRP1 drug-resistance reversers in H69AR cells – cell-based, doxorubicin co-treatment, pilot screen (AID 601;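 active = viability loss from added drug above about 55%, and viability with drug at most 40%, in both replicates, limit read from the data, passing the limit was not always enough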). The note with it: CellTiter-Glo, 72 h, at 10 µM; for differential viability (reversal): stronger effect = higher value.
Experiment [5] can be described thus: yeast transport mutant growth inhibition pilot in 384-well plates, post-Golgi transport modulator project (AID 636; in the data active = inhibition above about 31%). The note with it: absorbance 615 nm, about 18 h, stronger effect = higher value.
Experiment [6] in a line: growth suppression of yeast trafficking mutant, preliminary HTS, modulators of trafficking downstream of Golgi apparatus project, 1536-format plate, OD 615 nm (AID 637; in the data active = inhibition above about 30%). The note with it: yeast transport mutant growth, absorbance 615 nm, 18 h; stronger effect = higher value.
A short description of experiment [7]: S. cerevisiae growth inhibition in permissive medium (OD615), pilot counter-assay for S. cerevisiae lifespan shortening project, permissive growth control (AID 705). The note with it: OD615, 24 h, at 10 µM, stronger effect = higher value.
Experiment [8] in a line: S. cerevisiae growth inhibition in restrictive medium, OD615, pilot screen, restrictive growth control, yeast lifespan reduction project (AID 706;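 active = growth inhibition above a set limit, 3 SD over mean compound inhibition, in both replicates, cut at about 43% in these data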;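 note: modified DeaD lifespan yeast strain shifted to restrictive glucose medium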). To be noted: OD615, 48 h, at 10 µM, stronger effect = higher value.
A short description of experiment [9]: doxorubicin toxicity protection in MRP-1 cells – H69AR cells, CellTiter-Glo, duplicate, MRP-1 activator project, pilot screen (AID 807;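 active = viability increase at or above a cutoff of the median across tested compounds plus 3 SD, cut at about 8.5% in these data, passing the limit was not always enough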;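 note: compound pretreatment 18-22 h then 72 h combined with doxorubicin; 0% = doxorubicin alone and 100% = vehicle without doxorubicin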). To be noted: H69AR viability with doxorubicin, CellTiter-Glo luminescence; at 10 µM; stronger effect = higher value.
Experiment [10] can be described thus: viability of HCT116 without oncogenic beta-catenin – human colon tumor cells, pilot screen (AID 823;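 active = cell viability at or below a set limit in both duplicate runs, the limit being the all-compound median minus 4 SD, cut at about 23% in these data, passing the limit was not always enough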;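 note: 0% = wells killed by 20 µM Hyamine and 100% = untreated DMSO cell wells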). The note with it: HCT116 beta-catenin knockout viability, CellTiter-Glo, 60 h; at 10 µM; stronger effect = lower value.
Experiment [11] can be described thus: viability of PTEN-null HCT116 cells – cell-based, HCT116 clonal line, CellTiter-Glo, pilot screen (AID 824;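 active = viability at or below 27.92% in each of two runs, the all-compound median minus 4 SD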;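 note: 0% = 20 µM Hyamine control and 100% = vehicle cell control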). To be noted: HCT116 PTEN-deleted viability, 60 h, at 10 µM, stronger effect = lower value.
Experiment [12] can be described thus: RAM pathway blockade in budding yeast – dse1pr::URA3 reporter, 5-FOA selection, pilot screen (AID 869;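 active = inhibition over a set limit, the all-compound mean plus 3 SD, in both replicate runs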;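 note: 0% = DMSO wells with no growth and 100% = 10 µM 1-NA-PP1 with full growth; RAM network block rescues cells from 5-FOA so hits raise OD615 growth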). The note with it: S. cerevisiae dse1pr::URA3 5-FOA growth, OD615, 2 d; at 10 µM; stronger effect = higher value; strain carries analog-sensitive mutant Cbk1 kinase.
A short description of experiment [13]: RAM signaling pathway blockade in yeast – S. cerevisiae, Pdr1DBD-CYC8 efflux-inhibited sensitized strain, primary screen (AID 1298;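 active = RAM network inhibition above 8.4% in each of two replicates, 3 SD over the compound average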;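 note: 0% = DMSO untreated cells without growth and 100% = 10 µM 1-NA-PP1 full growth; higher means more yeast growth rescued from 5-FOA killing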). The note with it: S. cerevisiae cbk1-as DSE1-URA3 strain, 5-FOA growth OD615, 2 d; at 50 µM; stronger effect = higher value.
Where [14] appears, read: H69AR cells + 2 uM doxorubicin, measured here: viability with 2 uM doxorubicin, stronger effect = lower value.
[15] abbreviates: H69AR cells, compound alone cytotoxicity.

SMILES strings stand for the structures. Records with an inconclusive call do not appear. Activity calls are given as the source filed them.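 Rule for the calls, unless noted: active = growth inhibition above 25% in both replicates, a cutoff set 3 SD above the mean; inconclusive = above 25% in only one replicate; inactive = the rest.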

What is called viability is a read-out of living cells in per cent, often relative to untreated cells. A word on the inhibition: it is the drop in the measured response relative to a control, in per cent. For the compound `COc1ccccc1N1CCN(C(=O)C2CCN(S(=O)(=O)c3ccc(F)cc3)CC2)CC1`, the viability in experiment [1] is 73% (inactive); in experiment [2], 70.8% (inactive); in [3] it was 87.5% (inactive); in [4] (setting [14]) it was 80.8%; in [4] (setting [15]) it was 87.5%; in [10] it was 81.2% (inactive). The viability in experiment [11] was 84% (inactive). In experiment [4] (H69AR cells + 2 uM doxorubicin), the differential viability (reversal) was 6.62% (inactive). Besides, the inhibition in experiment [5] is -0.27% (inactive); in experiment [6], 8.55% (inactive); in experiment [12], 1.03% (inactive). Also, the growth inhibition in [7] was -13.6% (inactive); in experiment [8], -1.89% (inactive). In [9], the viability increase is -0.47% (inactive). Also, in [13], the RAM network inhibition was 4.6% (inactive).

In the case of `O=C(Cn1c(=O)sc2ccccc21)NCCOc1ccccc1F`, the viability is 102% (inactive) in experiment [1]; 108% (inactive) in [2]; 99.4% (inactive) in experiment [3]; 85.8% in experiment [4] (setting [14]); 99.4% in experiment [4] (setting [15]); 108% (inactive) in experiment [10]. In addition, the viability in experiment [11] is 98.4% (inactive). Moreover, the differential viability (reversal) in experiment [4] (H69AR cells + 2 uM doxorubicin) is 13.6% (inactive). Also, the values for the inhibition in [5], in experiment [6] and in experiment [12] were -1.82% (inactive), -6.23% (inactive) and 1.38% (inactive), respectively. Moreover, the results for the growth inhibition in experiment [7] and in experiment [8] were 7.09% (inactive) and 11.1% (inactive), respectively. Also, in experiment [9], the viability increase was -0.76% (inactive). Also, the RAM network inhibition in experiment [13] is 10.5% (inactive).

In the case of `CC12CCC(C(=O)N3CCN(C(=O)C45CCC(C)(C(=O)O4)C5(C)C)CC3)(OC1=O)C2(C)C`, the viability in experiment [1] was 109% (inactive); in experiment [2], 97.5% (inactive); in [3], 105% (inactive); in experiment [4] (setting [14]) it was 84.7%; in [4] (setting [15]), 105%; in experiment [10] it was 102% (inactive). In experiment [11], the viability was 94.1% (inactive). The differential viability (reversal) in [4] (H69AR cells + 2 uM doxorubicin) is 20.1% (inactive). Further, the inhibition in experiment [5] is -3.47% (inactive); in [6] it was -7.64% (inactive); in experiment [12], 1.42% (inactive). The growth inhibition is -17% (inactive) in experiment [7] and -7.99% (inactive) in experiment [8]. For the same compound, the viability increase in experiment [9] was -0.17% (inactive). Moreover, the RAM network inhibition in [13] was 0.26% (inactive).

On to `O=C(Nc1cnccn1)c1cccs1`, for which the viability was 115% (inactive) in experiment [1]; 106% (inactive) in experiment [2]; 99% (inactive) in experiment [3]; 91.7% in experiment [4] (setting [14]); 99% in [4] (setting [15]); 94.2% (inactive) in experiment [11]. In addition, in experiment [4] (H69AR cells + 2 uM doxorubicin), the differential viability (reversal) was 7.32% (inactive). Further, the inhibition is -10.8% (inactive) in [5], 1.77% (inactive) in experiment [6] and 0.89% (inactive) in [12]. Moreover, the figures for the growth inhibition in experiment [7] and in [8] were -10.4% (inactive) and 1.52% (inactive), respectively. In experiment [9], the viability increase is -2.25% (inactive). For the same compound, the RAM network inhibition in [13] is 7.21% (inactive).

As for `O=C(CCNS(=O)(=O)c1cccs1)Nc1ccccc1F`, the viability is 81% (inactive) in experiment [1]; 121% (inactive) in [2]; 108% (inactive) in [3]; 99.2% in experiment [4] (setting [14]); 108% in [4] (setting [15]); 90.8% (inactive) in [10]. Further, in [11], the viability is 92.8% (inactive). The differential viability (reversal) in experiment [4] (H69AR cells + 2 uM doxorubicin) is 8.57% (inactive). The inhibition was -6.49% (inactive) in [5], 0.55% (inactive) in experiment [6] and 0.805% (inactive) in experiment [12]. The growth inhibition was -26.3% (inactive) in experiment [7] and -12.8% (inactive) in experiment [8]. For the same compound, the viability increase in [9] is -0.31% (inactive). The RAM network inhibition in experiment [13] was 2.55% (inactive).

Consider `CCOC(=O)C1=C(CS(=O)(=O)c2ccc(F)c(C)c2)NC(=O)NC1c1ccc(O)c(O)c1` (centres undefined), for which the viability in experiment [1] was 112% (inactive); in [2], 85.2% (inactive); in experiment [3], 92.6% (inactive); in experiment [4] (setting [14]), 83.4%; in experiment [4] (setting [15]) it was 92.6%; in experiment [10], 99.1% (inactive). Besides, in experiment [11], the viability is 94.8% (inactive). The differential viability (reversal) in [4] (H69AR cells + 2 uM doxorubicin) is 9.16% (inactive). The figures for the inhibition in [5], in experiment [6] and in experiment [12] were -4.13% (inactive), -7.54% (inactive) and -0.51% (inactive), respectively. In addition, the results for the growth inhibition in experiment [7] and in experiment [8] were 0.775% (inactive) and -9.4% (inactive), respectively. Also, in experiment [9], the viability increase is -1.64% (inactive). In addition, the RAM network inhibition in experiment [13] was 1.66% (inactive).

Consider `O=C(CN1C(=O)NC(Cc2ccccc2)C1=O)Nc1ccccc1` (centres undefined), for which the viability was 101% (inactive) in experiment [2]; 96.7% (inactive) in experiment [3]; 96.9% in experiment [4] (setting [14]); 96.7% in experiment [4] (setting [15]); 97.8% (inactive) in experiment [10]; 94.6% (inactive) in experiment [11]. Besides, the differential viability (reversal) in experiment [4] (H69AR cells + 2 uM doxorubicin) was -0.17% (inactive). Moreover, the inhibition in experiment [5] was -1.17% (inactive); in experiment [6], -0.63% (inactive); in [12], 1.85% (inactive). Moreover, the values for the growth inhibition in experiment [7] and in experiment [8] were -11.6% (inactive) and -16.5% (inactive), respectively. The viability increase in experiment [9] was 1.83% (inactive). Moreover, the RAM network inhibition in [13] was 0.35% (inactive).

With `COc1cccc2cc(C(=O)Nc3cccnc3N3CCOCC3)c(=O)oc12`, the viability in [2] was 101% (inactive); in experiment [3], 94.3% (inactive); in [4] (setting [14]) it was 84.2%; in experiment [4] (setting [15]), 94.3%; in experiment [10], 101% (inactive); in [11] it was 98.8% (inactive). The differential viability (reversal) in [4] (H69AR cells + 2 uM doxorubicin) is 10.1% (inactive). In addition, the results for the inhibition in experiment [5], in experiment [6] and in [12] were -4.03% (inactive), 3.65% (inactive) and 3.31% (inactive), respectively. The results for the growth inhibition in experiment [7] and in experiment [8] were -8.22% (inactive) and -21.8% (inactive), respectively. For the same compound, the viability increase in [9] is -3.74% (inactive). The RAM network inhibition in experiment [13] is 1.45% (inactive).

Turning to `COC(=O)C1CCN(C(=O)CSc2nnc(-c3ccncc3)o2)CC1`, the viability was 101% (inactive) in experiment [2]; 81.8% (inactive) in experiment [3]; 89% in experiment [4] (setting [14]); 81.8% in experiment [4] (setting [15]); 102% (inactive) in experiment [10]; 102% (inactive) in [11]. Further, the differential viability (reversal) in [4] (H69AR cells + 2 uM doxorubicin) was -7.18% (inactive). The inhibition was 1.43% (inactive) in experiment [5], 19.1% (inactive) in [6] and 1.91% (inactive) in experiment [12]. Also, the growth inhibition in experiment [7] is -0.605% (inactive); in experiment [8] it was -6.21% (inactive). In addition, in [9], the viability increase is 1.44% (inactive). For the same compound, in [13], the RAM network inhibition is -1.1% (inactive).

Take `Cn1ccnc1C(O)c1ccco1` (centres undefined): the viability in experiment [2] was 101% (inactive); in experiment [3], 103% (inactive); in [4] (setting [14]), 89.5%; in [4] (setting [15]), 103%; in experiment [10], 102% (inactive); in experiment [11], 103% (inactive). In addition, the differential viability (reversal) in experiment [4] (H69AR cells + 2 uM doxorubicin) is 13.1% (inactive). Besides, the inhibition in experiment [5] was -5.39% (inactive); in experiment [6], 1.43% (inactive); in experiment [12] it was 0.74% (inactive). In addition, the growth inhibition was -5.51% (inactive) in [7] and -3.72% (inactive) in [8]. Also, in experiment [9], the viability increase is -0.09% (inactive). Also, in experiment [13], the RAM network inhibition was 3.14% (inactive).

As to `COc1ccc(C2C(C#N)=C(C)NC3=C2C(=O)CC(C)(C)C3)c(OC)c1` (centres undefined), the viability was 88.9% (inactive) in experiment [2]; 95.3% (inactive) in [3]; 71.8% in experiment [4] (setting [14]); 95.3% in experiment [4] (setting [15]); 97.6% (inactive) in experiment [10]; 91.4% (inactive) in experiment [11]. In addition, in experiment [4] (H69AR cells + 2 uM doxorubicin), the differential viability (reversal) was 23.5% (inactive). In addition, the figures for the inhibition in experiment [5], in experiment [6] and in experiment [12] were -1.3% (inactive), -2.7% (inactive) and 0.825% (inactive), respectively. Moreover, the results for the growth inhibition in experiment [7] and in experiment [8] were -22.8% (inactive) and -14.1% (inactive), respectively. Further, in [9], the viability increase was -1.62% (inactive). For the same compound, in experiment [13], the RAM network inhibition is 1.94% (inactive).

The values above are taken from PubChem BioAssay.
